# Reference: the supplement of paper PMC4466140
# B1: unnamed (peptide)
# chain: NLPKRKPPKLQGPFS
# Biological target: AgAbp1
# Assay: SPOT peptide array binding signal intensity (averaged, normalized) (arbitrary units (background-subtracted, floor 0; scale differs between SH3 domains)); higher = stronger binding of the SH3 domain to the peptide
# Summary of the method: (§1)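 E. coli BL21(DE3) was used to express GST-fused SH3 domains from four yeast species, which were then purified on glutathione Sepharose. These were incubated at 10 μg/ml in TBS-based blocking buffer overnight at 4°C on cellulose membranes carrying synthetic 15-mer peptides, in which cysteines were replaced by serines. Binding signal is the replicate average of normalized, background-subtracted spot intensity, in arbitrary units that differ between domains.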
row,Binder,SPOT peptide array binding signal intensity
1,B1,117

# Biological target: AgBbc1
# Assay: as above
# Summary of the method: as §1
row,Binder,SPOT peptide array binding signal intensity
1,B1,7.75

# Biological target: AgBem1-D1
# Assay: as above
# Summary of the method: as §1
row,Binder,SPOT peptide array binding signal intensity
1,B1,244

# Biological target: AgBzz1-D1
# Assay: as above
# Summary of the method: as §1
row,Binder,SPOT peptide array binding signal intensity
1,B1,148

# Biological target: AgBzz1-D2
# Assay: as above
# Summary of the method: as §1
row,Binder,SPOT peptide array binding signal intensity
1,B1,77.5

# Biological target: AgCyk3
# Assay: as above
# Summary of the method: as §1
row,Binder,SPOT peptide array binding signal intensity
1,B1,2.5

# Biological target: AgFus1
# Assay: as above
# Summary of the method: as §1
row,Binder,SPOT peptide array binding signal intensity
1,B1,64

# Biological target: AgHof1
# Assay: as above
# Summary of the method: as §1
row,Binder,SPOT peptide array binding signal intensity
1,B1,37.5

# Biological target: AgHse1
# Assay: as above
# Summary of the method: as §1
row,Binder,SPOT peptide array binding signal intensity
1,B1,1020

# Biological target: AgLsb1
# Assay: as above
# Summary of the method: as §1
row,Binder,SPOT peptide array binding signal intensity
1,B1,≤ 0

# Biological target: AgLsb4
# Assay: as above
# Summary of the method: as §1
row,Binder,SPOT peptide array binding signal intensity
1,B1,56

# Biological target: AgMyo5
# Assay: as above
# Summary of the method: as §1
row,Binder,SPOT peptide array binding signal intensity
1,B1,4.75

# Biological target: AgNbp2
# Assay: as above
# Summary of the method: as §1
row,Binder,SPOT peptide array binding signal intensity
1,B1,247

# Biological target: AgRvs167
# Assay: as above
# Summary of the method: as §1
row,Binder,SPOT peptide array binding signal intensity
1,B1,2.67

# Biological target: AgSho1
# Assay: as above
# Summary of the method: as §1
row,Binder,SPOT peptide array binding signal intensity
1,B1,12

# Biological target: AgSla1-D1-D2
# Assay: as above
# Summary of the method: as §1
row,Binder,SPOT peptide array binding signal intensity
1,B1,258

# Biological target: AgSla1-D3
# Assay: as above
# Summary of the method: as §1
row,Binder,SPOT peptide array binding signal intensity
1,B1,2

# Biological target: CaAbp1-D1
# Assay: as above
# Summary of the method: as §1
row,Binder,SPOT peptide array binding signal intensity
1,B1,1870

# Biological target: CaAbp1-D2
# Assay: as above
# Summary of the method: as §1
row,Binder,SPOT peptide array binding signal intensity
1,B1,1400

# Biological target: CaBbc1
# Assay: as above
# Summary of the method: as §1
row,Binder,SPOT peptide array binding signal intensity
1,B1,51

# Biological target: CaBem1-D1
# Assay: as above
# Summary of the method: as §1
row,Binder,SPOT peptide array binding signal intensity
1,B1,13

# Biological target: CaBzz1-D1
# Assay: as above
# Summary of the method: as §1
row,Binder,SPOT peptide array binding signal intensity
1,B1,157

# Biological target: CaBzz1-D2
# Assay: as above
# Summary of the method: as §1
row,Binder,SPOT peptide array binding signal intensity
1,B1,162

# Biological target: CaCyk3
# Assay: as above
# Summary of the method: as §1
row,Binder,SPOT peptide array binding signal intensity
1,B1,102

# Biological target: CaFus1
# Assay: as above
# Summary of the method: as §1
row,Binder,SPOT peptide array binding signal intensity
1,B1,186

# Biological target: CaHof1
# Assay: as above
# Summary of the method: as §1
row,Binder,SPOT peptide array binding signal intensity
1,B1,0.5

# Biological target: CaHse1
# Assay: as above
# Summary of the method: as §1
row,Binder,SPOT peptide array binding signal intensity
1,B1,119

# Biological target: CaLsb1
# Assay: as above
# Summary of the method: as §1
row,Binder,SPOT peptide array binding signal intensity
1,B1,≤ 0

# Biological target: CaLsb4
# Assay: as above
# Summary of the method: as §1
row,Binder,SPOT peptide array binding signal intensity
1,B1,127

# Biological target: CaMyo5
# Assay: as above
# Summary of the method: as §1
row,Binder,SPOT peptide array binding signal intensity
1,B1,≤ 0

# Biological target: CaNbp2
# Assay: as above
# Summary of the method: as §1
row,Binder,SPOT peptide array binding signal intensity
1,B1,2240

# Biological target: CaRvs167
# Assay: as above
# Summary of the method: as §1
row,Binder,SPOT peptide array binding signal intensity
1,B1,1.67

# Biological target: CaRvs167-3
# Assay: as above
# Summary of the method: as §1
row,Binder,SPOT peptide array binding signal intensity
1,B1,34.2

# Biological target: CaSho1
# Assay: as above
# Summary of the method: as §1
row,Binder,SPOT peptide array binding signal intensity
1,B1,300

# Biological target: CaSla1-D1-D2
# Assay: as above
# Summary of the method: as §1
row,Binder,SPOT peptide array binding signal intensity
1,B1,48

# Biological target: CaSla1-D3
# Assay: as above
# Summary of the method: as §1
row,Binder,SPOT peptide array binding signal intensity
1,B1,0.5

# Biological target: ScAbp1
# Assay: as above
# Summary of the method: as §1
row,Binder,SPOT peptide array binding signal intensity
1,B1,179
